We go through 65 compounds from PubChem BioAssay AID1240 (Sanford-Burnham Center for Chemical Genomics, 2008).

Molecules are shown by their SMILES. The whole screen tested about 50,000 compounds, of which about 800 (1.6%) showed an effect of 50% or more. What follows is part of a selection rich in strong results, with near analogues and random picks from the rest.

Chain of Bcl-2-like protein 10 (Homo sapiens) (Q9HD36 whole entry, looked up): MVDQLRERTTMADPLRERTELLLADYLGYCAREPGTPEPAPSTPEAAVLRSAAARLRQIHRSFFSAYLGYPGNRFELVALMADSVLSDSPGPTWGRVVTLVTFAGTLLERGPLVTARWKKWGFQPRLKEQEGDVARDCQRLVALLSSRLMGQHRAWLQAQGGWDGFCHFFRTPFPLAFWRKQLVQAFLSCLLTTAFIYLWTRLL

This assay addresses Bcl-2-like protein 10 (Homo sapiens) (UniProt Q9HD36). The experiment in a line: Phenotype converters, Bcl-B/TR3 peptide binding displacement, primary biochemical FP (AID 1240).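 Also: 0% = Bcl-B with tracer peptide and DMSO and 100% = tracer peptide lacking Bcl-B.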 The note with it: GST-Bcl-B / FITC-TR3 peptide fluorescence polarization; stronger effect = higher value; compound at 3.75 mg/L. (Polarisation of emitted light reports the rotation of a fluorescent probe.)
For the compound `Cc1cc(S(=O)(=O)N2CCCC2C(=O)O)c(C)cc1Cl` (stereo not given), the displacement came to -5.8%. `Cc1ccc(C2/C(=C(\O)c3ccccc3)C(=O)C(=O)N2CCCC(=O)O)cc1` (stereo not given): the displacement is 1.4%. For `COc1ccc(N2C(=O)NC(=O)/C(=C/c3ccc(-c4ccc([N+](=O)[O-])cc4)o3)C2=O)cc1`, the displacement is 46.2%.

With `Cn1c(-n2c(CCN3C(=O)c4ccccc4C3=O)nc3ccccc3c2=O)nc2ccccc21`, the displacement came to 66.3%.

For `C/C(=N\N=C1\NC(=O)C(CC(=O)Nc2ccc(Cl)cc2Cl)S1)c1ccc(Cl)cc1` (stereo not given), the displacement came out at 15.5%.

With `Cc1ccccc1CNC(=O)CN(c1ccc(Oc2ccccc2)cc1)S(C)(=O)=O`, the displacement was determined as 7.2%.

For the compound `C=CCC(C)(CC=C)NC(=O)c1ccccc1[N+](=O)[O-]`, the displacement was -6.9%.

Turning to `Cc1c(C(=O)Nc2ccc(Cl)cn2)oc2ccccc12`, the displacement came out at 15.4%.

As for `COC(=O)c1ccc(C(=O)OC)c(NC(=O)COc2cccc(Cl)c2)c1`, the displacement was 1.2%. For the compound `O=C(Nc1nc(-c2ccc([N+](=O)[O-])cc2)cs1)c1ccccc1F`, the displacement came to 113%.

For the compound `O=C(NCC1CCCO1)c1ccc(F)c2ccccc12` (stereo not given), the displacement was -13.5%. The result for `Cc1ccc(C2=N/C(=C\c3ccccc3)C(=O)O2)cc1` reads -7.3%; that for `COc1cc(/C=C2/SC(=S)N(C)C2=O)ccc1OCCOc1ccc([N+](=O)[O-])cc1`, 74.5%; that for `O=C1N/C(=N/N=C/c2ccccc2O)SC1Cc1ccccc1` (stereo not given), 1.4%. `O=C(Nc1cc(NC(=O)c2ccccc2)cc(C(=O)Nc2nccs2)c1)c1ccccc1`: the displacement is 4.4%. Consider `COc1ccc(S(=O)(=O)N2CCN(C3CC4CCC3C4)CC2)cc1` (stereo not given), for which the displacement is -1.9%.

With `O=C1c2ccccc2C(=O)c2c1c(Cl)c(Cl)c(Cl)c2N1CCCC1`, the displacement was 8%. Regarding `CN(C)c1ccc(-c2nc3cc(NC(=O)c4ccccc4Br)ccc3o2)cc1`, the displacement is 1.6%. For the compound `O=C(Nc1ccc2oc(-c3ccccc3)nc2c1)c1ccc(-c2ccc([N+](=O)[O-])cc2)o1`, the displacement is 22.1%.

As for `O=C(Cn1c2ccccc2c(=O)c2ccccc21)N/N=C/c1cc([N+](=O)[O-])ccc1N1CCCCCC1`, the displacement was -7%. As to `COC(=O)CN1C(=O)/C(=C\c2cccc(O)c2)SC1=S`, the displacement turned out to be 0%. The figure for `C/C(=C\C(=O)c1ccc(Cl)cc1)Nc1ccc(Br)c(C)c1` is 4.4%; for `Cc1cccc(C(=O)O/N=C(\N)c2ccncc2)c1` it is 8.5%.

Regarding `CC(=O)CCc1oc2ccc([N+](=O)[O-])cc2c1-c1ccc(C)o1`, the displacement was 3.5%. The result for `CCc1ccccc1OCCCNC(C)(C)C` reads 1.5%; that for `Cc1ccc(CNC(=O)c2ccc([N+](=O)[O-])cc2Cl)cc1`, 0.9%. As for `Cc1ccc(N2C(=O)Cn3c2nc2c3c(=O)n(C)c(=O)n2C)cc1Cl`, the displacement was -12.5%.

Turning to `COc1ccc(C(=O)CSc2nc3c(c(-c4ccc(C)o4)c2C#N)CCCC3)cc1`, the displacement was 7.6%. For `Clc1ccc(-c2noc(-c3ccc(Cl)cc3Cl)n2)cc1`, the displacement is 4.3%. Consider `COc1ccccc1N1C(=O)c2cccc3c(N4CCCC4)ccc(c23)C1=O`, for which the displacement was determined as 102%. As to `Cc1cc(C)c2c(N)c(C(=O)c3ccc(Br)cc3)sc2n1`, the displacement is -7.3%. The figure for `O=c1c(Oc2ccccc2Br)c(C(F)(F)F)oc2cc(O)ccc12` is 3%; for `CCOc1cccc(NC(=O)/C(C#N)=C/c2cn(CC(=O)Nc3ccccc3)c3ccccc23)c1` it is 104%; for `O=C(NCC1CCCO1)c1ccc(S(=O)(=O)N2CCCCC2)cc1` (stereo not given) it is -4.5%.

As for `CC1CCN(Cc2c(O)ccc3c4c(c(=O)oc23)CCC4)CC1`, the displacement was 12.8%.

As to `CC(=O)c1ccc(NC(=O)C2CC(=O)N(C3CCCCC3)C2)cc1` (stereo not given), the displacement turned out to be 11.1%. As for `CS(=O)(=O)N(CC(=O)Nc1cccc(Br)c1)c1ccc(Oc2ccccc2)cc1`, the displacement was 1.9%. `O=C1OC(c2ccccc2F)=N/C1=C\c1cccc2ccccc12`: the displacement was found to be 78.4%. On to `Cc1oc2c(CN3CCN(C)CC3)c(O)ccc2c(=O)c1-c1nc2ccccc2s1`, for which the displacement was 11.7%. The figure for `Cc1cc(C)c2oc(-c3ccc(NC(=O)COc4ccccc4[N+](=O)[O-])cc3)nc2c1` is 89.3%; for `O=C1CCNc2c(Cl)cc(Cl)cc21` it is 88.6%.

With `Cc1ccc(/C=C2\N=C(c3ccc(Cl)cc3)OC2=O)cc1`, the displacement came out at 0%. With `O=C(c1ccccc1)N1CCN(Cc2cccc(Oc3ccccc3)c2)CC1`, the displacement was -8.8%. `CC(NC(=O)COc1ccc(/C=N/NS(=O)(=O)c2ccccc2)cc1)c1ccccc1` (stereo not given): the displacement is 4%. Turning to `Cc1ccc(C(=O)Nc2ccc(S(=O)(=O)N3CCc4ccccc43)cc2)cc1`, the displacement stood at 1.6%. Regarding `O=c1c(-c2ccccc2)[n+]([O-])c2ccccc2n1O`, the displacement turned out to be 21.7%. As to `O=C(O)CCCCCN1C(=O)C(O)=C(C(=O)/C=C/c2ccccc2)C1c1cccc([N+](=O)[O-])c1` (stereo not given), the displacement was determined as 96.1%. On to `O=C(CSc1n[nH]c(=O)[nH]c1=O)c1ccc(Cl)cc1`, for which the displacement turned out to be -6.1%. The result for `N#C/C(=C\c1ccc(-c2ccccc2[N+](=O)[O-])o1)C(=O)Nc1cccc(Br)c1` reads -6.3%. In the case of `N#Cc1c(-c2ccc(F)cc2)c(C#N)c2nc3ccccc3n2c1N`, the displacement is -8%. Consider `O=C(Nc1ccccc1F)c1ccc(CSc2ccc(Cl)cc2)cc1`, for which the displacement is 6%. `O=C1NC(=Nc2ccc(Br)cc2)S/C1=C\c1ccc(O)cc1`: the displacement was 10%. Take `COc1ccc(OC(C)C(=O)Nc2ccc(N(C)C)cc2)cc1` (stereo not given): the displacement is 9.1%. In the case of `O=c1c2c(nc3cc(-c4cccc(F)c4)[nH]n13)CCS2`, the displacement amounted to 9.2%. As for `CN(C)/C=C/C=C/C(=O)c1ccc(/C=C/C=C/N(C)C)o1`, the displacement is 36.1%. With `O=C(c1ccc(N2CCN(C(=O)c3ccc(F)cc3F)CC2)cc1)c1cccc(F)c1`, the displacement was found to be 72.1%. For `O=C(Cn1cc(/C=C2/C(=O)NC(=O)N(c3cccc(F)c3)C2=O)c2ccccc21)Nc1ccccc1`, the displacement stood at 116%.

On to `CCOC(=O)C1=C(C)N=c2s/c(=C\c3ccccc3Cl)c(=O)n2C1c1ccc(OC)c(OC)c1` (stereo not given), for which the displacement is 106%. As to `O=C(COc1ccccc1Cl)Nc1ccc2nn(-c3ccccc3)nc2c1`, the displacement worked out at 78.4%. With `Cc1cc(Cl)ccc1OCC(=O)Nc1nc2ccc(Cl)cc2s1`, the displacement was -7.8%. With `COc1ccc(C(=O)Nc2ccccc2C(=O)NCCCn2ccnc2)cc1`, the displacement was 11.9%. With `O=C(Nc1ccc(I)cc1)/C(=C\c1cccc([N+](=O)[O-])c1)NC(=O)c1cccs1`, the displacement stood at -0.6%. As for `CCOC(=O)C(=O)Nc1nc(C23CC4CC(CC(C4)C2)C3)cs1`, the displacement is 3.2%. `Cc1ccccc1NC(=O)CN(c1ccc(Oc2ccccc2)cc1)S(C)(=O)=O`: the displacement is 1.7%. With `O=C1OC(c2ccc(Br)cc2)=C/C1=C\C=C\c1ccccc1`, the displacement turned out to be -8.3%.
